Our source for the growth values is PubChem BioAssay (NCI).

Assay in all cases: NCI-60 one-dose screen, 48 h (100 = growth as untreated, 0 = no growth, -100 = all killed)
Conditions in all cases: 10 µM unless noted

In assay [1] the test system is T-47D breast.
The subject of assay [2] is BT-549 breast.
Assay [3] relates to MDA-MB-435 melanoma.
Assay [4] relates to SW-620 colon.
In assay [5] the test system is MCF7 breast.
Assay [6] deals with HCT-116 colon.
Assay [7] concerns HCC-2998 colon.
The test system of assay [8] is KM12 colon.

The panel holds about 83,000 compounds, 20% with a hit somewhere; the sample as a whole holds those more often.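 Each cell line was grown in a 96-well plate and treated with one concentration of compound for 48 hours. Values below 10 were considered active.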 A number with no mark means an inactive call. Active and inactive are the calls of the source.

`Cc1ccccc1NC(=O)Nc1nc2ccc([N+](=O)[O-])cc2s1`: the growth in assay [1] is -10.8% (active); in assay [2], -2.98% (active); in assay [3], 5.39% (active); in assay [4], 11.6%; in assay [5] it was 4.12% (active); in assay [6] it was 2.44% (active). The growth in assay [7] was 24.6%; in assay [8], 4.18% (active).
On to `NC1=NC2(CCCC2)N(c2ccc(S(=O)(=O)Nc3nccs3)cc2)C(N)=N1`, for which the growth in assay [1] is 103%; in assay [2] it was 102%; in assay [3], 107%; in assay [4] it was 105%; in assay [5], 97.6%; in assay [6] it was 109%. Moreover, the growth in assay [7] was 109%; in assay [8] it was 101%.
With `CC(Nc1ncnc2ccc(-c3cnc(N)nc3)cc12)c1ccccc1` (stereo not given), the growth is 12.2% in assay [1]; 19.9% in assay [2]; 50.4% in assay [3]; 67.4% in assay [4]; 18.5% in assay [5]; 33% in assay [6]. Further, the values for the growth in assay [7] and in assay [8] were 43% and 54.7%, respectively.
Turning to `CN1CCN(c2ccc(Nc3nc(NCCNC(=O)c4ccccc4)c4sccc4n3)cc2)CC1`, the growth is 18.1% in assay [1]; 58.8% in assay [2]; 59.3% in assay [3]; 49.1% in assay [4]; 25.7% in assay [5]; 0.236% (active) in assay [6]. Also, the figures for the growth in assay [7] and in assay [8] were 84% and 59.6%, respectively.
For `Cc1nc(N)sc1-c1csc(Nc2ccc(C(F)(F)F)cc2)n1`, the growth was -0.894% (active) in assay [1]; -12% (active) in assay [2]; 37.8% in assay [3]; 20.6% in assay [4]; 17.3% in assay [5]; 20.6% in assay [6]. Moreover, the figures for the growth in assay [7] and in assay [8] were 21% and 10.4%, respectively.
Take `CN1CCN(c2ccc(Nc3nc(NCCCNS(=O)(=O)c4ccccc4)c4sccc4n3)cc2)CC1`: the growth is 36.8% in assay [1]; 62.1% in assay [2]; 50.6% in assay [3]; 52.5% in assay [4]; 35.5% in assay [5]; 16.7% in assay [6]. For the same compound, the growth in assay [7] was 60.4%; in assay [8] it was 73.3%.
For the compound `CCOC(=O)c1c(N)c(C#N)cn1Cc1ccc(Cl)cc1Cl`, the growth was 78.3% in assay [1]; 81.8% in assay [2]; -7.54% (active) in assay [3]; 44.9% in assay [4]; 59.2% in assay [5]; 64% in assay [6]. Besides, the growth is 73% in assay [7] and 60.1% in assay [8].
Take `Cc1csc(/N=C(N)/N=C(\N)c2cccc(C#N)c2)n1`: the growth in assay [1] was 79.7%; in assay [2], 73.1%; in assay [3] it was -6.51% (active); in assay [4] it was 44.4%; in assay [5] it was 77.7%; in assay [6], 49.7%. Besides, the growth in assay [7] was 87.7%; in assay [8], 46.4%.
For the compound `O=C1[C@@H]2Cc3c([nH]c4ccccc34)[C@H](c3ccc(Br)cc3)N2C(=O)CN1C1CCN(Cc2c(Cl)cccc2Cl)CC1`, the growth in assay [1] was 88.5%; in assay [2], 110%; in assay [3], 100%; in assay [4], 92.7%; in assay [5] it was 68.3%; in assay [6] it was 78.8%. For the same compound, the growth was 101% in assay [7] and 99.1% in assay [8].
`CCCCOc1ccc(S(=O)(=O)N2CCN(c3nc(C)cc(N4CCOCC4)n3)CC2)cc1`: the growth in assay [1] was 55.9%; in assay [2], -6.76% (active); in assay [3] it was 6.06% (active); in assay [4], 28.9%; in assay [5], 76.9%; in assay [6] it was -1.17% (active). In addition, the results for the growth in assay [7] and in assay [8] were 33% and 4.03% (active), respectively.
Turning to `O=C(O)CC1CCN(c2ccc3nnc(Cl)n3n2)CC1`, the growth in assay [1] was 96.8%; in assay [2] it was 101%; in assay [3], 105%; in assay [4], 102%; in assay [5] it was 91.2%; in assay [6] it was 103%. Besides, the growth in assay [7] is 107%; in assay [8] it was 98.1%.
As for `CC1=C(C)C(=O)C(Nc2ccc(C)c(C)c2)=C(Br)C1=O`, the growth in assay [1] is 41.6%; in assay [2], 100%; in assay [3], 103%; in assay [4], 103%; in assay [5], 64.2%; in assay [6], 34.7%. Moreover, the growth in assay [7] is 96.4%; in assay [8], 99.8%.
`C#CCN(C)CCCOc1ccc(NCc2ccc(/C=C/C(=O)NO)cc2)cc1Cl`: the growth in assay [1] was 1.04% (active); in assay [2], 18.8%; in assay [3], -25.3% (active); in assay [4], 10.1%; in assay [5] it was 10.4%; in assay [6], 9.47% (active). For the same compound, the growth in assay [7] is -43.2% (active); in assay [8], 5.72% (active).
For the compound `Oc1[nH]c2ccc(Cl)cc2c1N=Nc1nc(N=Nc2c(O)[nH]c3ccc(Cl)cc23)nc(N2CCCCC2)n1`, the growth was 81.5% in assay [1]; 122% in assay [2]; 75.8% in assay [3]; 15.5% in assay [4]; 51.7% in assay [5]; 23.9% in assay [6]. The growth in assay [7] is 38.7%; in assay [8], 47.6%.
For the compound `Cc1nc(/N=C(N)/N=C(\N)c2cccc(Br)c2)sc1C`, the growth was 56.4% in assay [1]; 84.7% in assay [2]; 10.8% in assay [3]; 33% in assay [4]; 13.2% in assay [5]; 25.4% in assay [6]. In addition, the growth is 64.9% in assay [7] and 37.4% in assay [8].
